# Measured values from PubChem BioAssay.
# The source made the active and inactive calls.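 The calls were made as follows, unless noted: active = inhibition above 20% together with a positive visual image hit; inconclusive = visual image hit but inhibition not above 20%; inactive = no visual image hit.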
# Assays:
# [1] = inhibitors of TNFa-induced NFkB p65 translocation, primary screen, imaging, HUVEC, MLSMR starter and 10KST1 sets (AID 438); settings: HUVEC TNFa-induced p65 nuclear translocation; cell count: measured here: nuclei count (cytotoxicity indicator), at 2.08 µM; inhibition: at 2 µM, stronger effect = higher value, 0% TNFa-plus-vehicle, 100% no-TNFa wells;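 also: compound added about 3h40 before a 20 min TNFalpha stimulation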;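 as to inhibition: signal is the nuclear over cytoplasmic p65 intensity ratio per well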
# [2] = inhibitors of mutant huntingtin aggregation, primary screen, imaging, exon1htt(103Q)mCFP cells, high-content imaging (AID 483;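 active = visual image review flags a hit and inhibition of aggregation exceeds 20%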;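 also: compound exposure lasted 3 days before fixation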;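 as to nuclei count: percent of the per-plate median nuclei count of sample wells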); settings: exon1htt(103Q)mCFP cell line, aggregate imaging, at 2 µM; inhibition of aggregation: stronger effect = higher value; nuclei count: measured here: cell count, toxicity
# [3] = inhibitors of E-selectin induction by TNFa, primary screen, imaging, HUVEC, immunofluorescence, MLSMR starter and 10KST1 sets (AID 487;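 active = visually confirmed hit in the image check and inhibition above 20%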;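 as to inhibition: signal is fraction of cell area covered by stained E-selectin grains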;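 as to nuclei count: 100% = median nuclei count of all wells on the same plate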); settings: HUVEC TNFalpha-induced E-selectin immunofluorescence imaging, at 2 µM; inhibition: stronger effect = higher value; nuclei count: measured here: cell number, toxicity
# [4] = molecular target: Voltage-gated potassium channel subunit beta-2 (Rattus norvegicus) (UniProt P62483); test: KvBeta enzyme negative modulators, primary screen, biochemical, NADPH fluorescence (AID 622;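 active = fluorescence slope higher than the sample average by over 3 SD, cut at about -0.22 in these data, passing the limit was not always enough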;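 also: slope of raw intensity against log time taken from 70 to 1610 s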); settings: recombinant KvBeta, 4-cyanobenzaldehyde reduction, at 10 µM, stronger effect = higher value
# Sequence of Voltage-gated potassium channel subunit beta-2 (Rattus norvegicus) (P62483 whole entry, looked up): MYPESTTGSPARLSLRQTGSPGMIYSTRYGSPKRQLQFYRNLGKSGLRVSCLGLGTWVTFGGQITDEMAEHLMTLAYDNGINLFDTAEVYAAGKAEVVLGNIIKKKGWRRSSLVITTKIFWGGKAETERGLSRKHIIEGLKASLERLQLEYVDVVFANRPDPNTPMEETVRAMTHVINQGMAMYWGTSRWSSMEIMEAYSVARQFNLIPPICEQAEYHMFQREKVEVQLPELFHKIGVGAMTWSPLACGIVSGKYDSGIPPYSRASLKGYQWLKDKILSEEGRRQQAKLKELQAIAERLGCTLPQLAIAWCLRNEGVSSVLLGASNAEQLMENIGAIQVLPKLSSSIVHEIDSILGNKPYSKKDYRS
# [5] = molecular target: Voltage-gated potassium channel subunit beta-2 (Rattus norvegicus) (UniProt P62483); test: KvBeta positive modulators, primary screen, biochemical, NADPH fluorescence (AID 623;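 active = NADPH fluorescence slope more negative than the mean of all samples by about 3 SD, 99.7% confidence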;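 also: fluorescence intensity change per second fitted from 20 to 320 s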); settings: Recombinant KvBeta, NADPH fluorescence decrease slope, 10 min; at 10 µM; stronger effect = lower value
# [6] = molecular target: Alpha-2C adrenergic receptor (Homo sapiens) (UniProt P18825); test: modulators of alpha2C/GIRK thallium flux, primary screen, cell-based, HEK293 alpha2C/GIRK1/2 (AID 624;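 active = fluorescence slope after compound addition differing from the mean of all screened samples at 99.7% confidence, in either direction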;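 also: slope of fluorescence ratio to pre-addition baseline per second over 15 to 24 s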); settings: thallium flux BTC fluorescence, at 10 µM, actives lie on both sides
# Sequence of Alpha-2C adrenergic receptor (Homo sapiens) (P18825 whole entry, looked up): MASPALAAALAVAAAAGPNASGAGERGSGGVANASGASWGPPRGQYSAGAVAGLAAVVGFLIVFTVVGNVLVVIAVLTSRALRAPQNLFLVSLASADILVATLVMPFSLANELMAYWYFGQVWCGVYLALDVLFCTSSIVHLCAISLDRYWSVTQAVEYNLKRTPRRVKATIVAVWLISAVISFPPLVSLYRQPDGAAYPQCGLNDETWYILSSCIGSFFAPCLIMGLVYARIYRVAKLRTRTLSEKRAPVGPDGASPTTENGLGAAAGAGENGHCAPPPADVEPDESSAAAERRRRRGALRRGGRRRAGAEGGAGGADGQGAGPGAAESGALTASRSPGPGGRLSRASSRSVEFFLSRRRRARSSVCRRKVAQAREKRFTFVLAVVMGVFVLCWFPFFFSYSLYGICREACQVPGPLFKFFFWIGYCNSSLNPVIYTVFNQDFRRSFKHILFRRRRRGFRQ
# [7] = inhibitors of Sendai virus-induced IRF3 signaling, primary screen, TLR/RLR signaling modifier project, cell-based, Sendai virus stimulus, luciferase, 10K MLSCN set (AID 602276;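 active = inhibition at or above 50% at 10 µM; inactive = inhibition below 50%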;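 also: firefly luciferase from ISG56 promoter only with Renilla not read in this screen; 0% = Sendai virus plus DMSO and 100% = medium plus DMSO without virus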); settings: HEK293 RL24 IRF3 luciferase reporter, at 10 µM, stronger effect = higher value
# [8] = inhibitors of poly I:C-induced TLR3 signaling, primary screen, cell-based, poly I:C stimulus, luciferase, 10K MLSCN set (AID 602277;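 active = inhibition of the reporter signal at or above 50%; inactive = inhibition below 50%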); settings: HEK293-TLR3 RL24 IRF3 luciferase reporter, at 10 µM, stronger effect = higher value
Structure (SMILES),cell count [1],inhibition [1],inhibition of aggregation [2],nuclei count [2] [%],inhibition [3],nuclei count [3] [%],fluorescence slope [4],NADPH fluorescence slope [5],slope [6],inhibition [7],inhibition [8]
CCc1ccccc1NC(=O)CCc1nc(-c2ccc(C)cc2)no1,415,-1% (inactive),-4% (inactive),103,14.1% (inactive),86.3,-0.299 (inactive),1.2e-05 (inactive),0.00374 (inactive),14.1% (inactive),47.2% (inactive)
O=C(OCc1cc2ccccc2[nH]c1=O)c1ccco1,234,5.6% (inactive),1.7% (inactive),87.3,40.8% (inactive),96.9,-0.476 (inactive),-6e-05 (inactive),0.0037 (inactive),4.98% (inactive),31.1% (inactive)
CCOC(=O)C1=C(O)CCn2c1nc1ccccc12,376,2% (inactive),14.2% (inactive),56.5,-214% (inactive),98.6,-0.504 (inactive),-0.000164 (inactive),0.005 (inactive),9.43% (inactive),-0.0537% (inactive)
Cc1cc(NC(=O)CCC(=O)N(c2cccnc2)C(C(=O)NC2CCCC2)c2ccccc2F)no1 (stereo not drawn),557,-9% (inactive),11.8% (inactive),107,-19.7% (inactive),116,-0.62 (inactive),-5.7e-06 (inactive),0.00332 (inactive),-5.41% (inactive),-11% (inactive)
COc1cccc2cc(C(=O)N3CCN(c4ccc(C)cc4C)CC3)c(=O)oc12,800,-3.4% (inactive),-43.1% (inactive),116,-30.2% (inactive),110,-0.565 (inactive),-1.5e-05 (inactive),0.00579 (inactive),-9.04% (inactive),5.89% (inactive)
Cc1cccc(-n2c(O)c(C=Nc3ccccc3N)c(=O)[nH]c2=O)c1,444,6% (inactive),-8.1% (inactive),101,-29.2% (inactive),120,-0.414 (inactive),-0.000142 (inactive),0.00576 (inactive),13% (inactive),25.3% (inactive)
CC(C)CCNC(=O)Cn1c(NCCC(C)C)nc2c1c(=O)n(C)c(=O)n2C,544,-8.3% (inactive),28.1% (inactive),80.1,-11.6% (inactive),102,-0.623 (inactive),8.9e-06 (inactive),0.0069 (inactive),3.06% (inactive),33.2% (inactive)
CCOC(=O)C1=C(C)N=C2SCCC(=O)N2C1c1cc(Br)ccc1OC (stereo not drawn),466,2.7% (inactive),-4.8% (inactive),108,-16% (inactive),85,-0.499 (inactive),7.4e-06 (inactive),0.00736 (inactive),17.2% (inactive),20.9% (inactive)
O=C1OC2(c3ccccc3)C3CCCC2C13,340,-1.1% (inactive),7.7% (inactive),94.1,5.3% (inactive),107,-0.548 (inactive),-7.3e-05 (inactive),0.00538 (inactive),16% (inactive),15.6% (inactive)
O=C(Sc1nnnn1C1CCCCC1)c1cccs1,242,13.8% (inactive),7.4% (inactive),91.3,-291% (inactive),129,-0.317 (inactive),1.5e-05 (inactive),0.00618 (inactive),15.9% (inactive),13.5% (inactive)
CCOc1ccc2[nH]c(=O)c(C(c3nnnn3Cc3ccco3)N3CCC(C)CC3)cc2c1 (stereo not drawn),218,0.8% (inactive),13.4% (inactive),97.1,-65.3% (inactive),82.3,-0.539 (inactive),-2.2e-05 (inactive),0.00417 (inactive),13% (inactive),20.5% (inactive)
COc1ccc(Cc2noc(-c3ccc(C)cc3)n2)cc1,488,12.1% (inactive),-0.3% (inactive),104,-304% (inactive),138,-0.366 (inactive),3.7e-05 (inactive),0.00509 (inactive),-38% (inactive),-135% (inactive)
O=C1CC(c2ccc(F)c(Br)c2)C2=C(CCCC2=O)N1 (stereo not drawn),334,-6.7% (inactive),-9.9% (inactive),113,-63% (inactive),108,-0.327 (inactive),4e-06 (inactive),0.00275 (inactive),-0.311% (inactive),26.9% (inactive)
CCOc1ccccc1NC(=O)NC1CCN(CC(=O)Nc2ccc3c(c2)OCCO3)CC1,285,-4.8% (inactive),2% (inactive),115,-0.8% (inactive),87.4,-0.499 (inactive),4.9e-05 (inactive),0.00583 (inactive),19.4% (inactive),26.5% (inactive)
COc1ccc(OC)c(Nc2ncnc3c2cnn3-c2ccccc2)c1,334,-6.5% (inactive),-6.7% (inactive),111,-26.3% (inactive),113,-0.4 (inactive),-2.9e-05 (inactive),0.00524 (inactive),-14.3% (inactive),-62.3% (inactive)
CCCCCCC1/C(=N/O)CCC1C(=O)OC (stereo not drawn),656,-7.7% (inactive),7.3% (inactive),91.2,-54.1% (inactive),127,-0.614 (inactive),-8.9e-06 (inactive),0.00642 (inactive),0.917% (inactive),10.1% (inactive)
COC(=O)c1ccc(NC(=O)CN2CCCC2)cc1,612,-11.4% (inactive),13.1% (inactive),107,51.6% (inactive),141,-0.514 (inactive),-6.2e-05 (inactive),0.00467 (inactive),9.14% (inactive),7.68% (inactive)
CN(C#N)c1nc(N2CCOCC2)nc(N2CCOCC2)n1,424,-3.8% (inactive),-5.5% (inactive),104,-192% (inactive),105,-0.612 (inactive),6.7e-06 (inactive),0.00573 (inactive),16.7% (inactive),20% (inactive)
Cc1nnc(SCC(=O)N2CC(=O)Nc3ccccc32)n1-c1ccccc1,502,-4.7% (inactive),-14.7% (inactive),102,-190% (inactive),134,-0.483 (inactive),-3.9e-05 (inactive),0.00543 (inactive),19.7% (inactive),22.4% (inactive)
Cc1cccc(NC(=O)c2cc(NC(=O)c3ccco3)ccc2Cl)n1,678,-2.8% (inactive),16.4% (inactive),83.5,19.9% (inactive),98,-0.529 (inactive),1.5e-06 (inactive),0.00521 (inactive),1.7% (inactive),-7.38% (inactive)
Cc1ccc(S(=O)(=O)NC(C)C(=O)Nc2ccc(C(N)=O)cc2)cc1 (stereo not drawn),707,1.6% (inactive),1.1% (inactive),77.4,-22.5% (inactive),105,-0.521 (inactive),1.6e-05 (inactive),0.0049 (inactive),-2.81% (inactive),2.56% (inactive)
CCN(CC)CCN1C(=O)Cn2c(C)c(C)c3cccc1c32,426,-6.7% (inactive),18.6% (inactive),93.7,-102% (inactive),232,-0.434 (inactive),-1.1e-05 (inactive),0.00506 (inactive),15% (inactive),24.1% (inactive)
COc1ccc(C(=O)NCc2ccccc2OC)cc1,590,-0.6% (inactive),-15.5% (inactive),107,-25.9% (inactive),111,-0.47 (inactive),-0.000293 (inactive),0.00583 (inactive),-2.6% (inactive),-7.58% (inactive)
CCOC(=O)Cn1c(=O)c(-c2ccccc2N)nc2ccccc21,620,-1.8% (inactive),2.1% (inactive),124,-50.2% (inactive),116,-0.542 (inactive),-3.7e-05 (inactive),0.00661 (inactive),12.3% (inactive),33.1% (inactive)
COc1ccc(S(=O)(=O)Nc2ccccc2OC)cc1C,471,-3.3% (inactive),0.3% (inactive),96.5,-26.6% (inactive),110,-0.459 (inactive),1.9e-05 (inactive),0.00608 (inactive),16.7% (inactive),27.5% (inactive)
O=C(CCc1ccccc1)Nc1ccncc1,412,1% (inactive),7.9% (inactive),94.1,-273% (inactive),118,-0.446 (inactive),-1.1e-05 (inactive),0.00342 (inactive),-2.19% (inactive),11.2% (inactive)
CCOC(=O)c1ccc(N2C(=O)CC(N3CCN(C/C=C/c4ccccc4)CC3)C2=O)cc1 (stereo not drawn),375,-4.9% (inactive),-10.3% (inactive),103,-52.6% (inactive),125,-0.39 (inactive),1.2e-05 (inactive),0.008 (inactive),9.04% (inactive),16.7% (inactive)
CCN(CC)CCn1c(OC)cc(=O)[nH]c1=O,411,5.3% (inactive),-27.5% (inactive),108,-137% (inactive),114,-0.503 (inactive),1.6e-06 (inactive),0.00433 (inactive),10.7% (inactive),18.4% (inactive)
